High-throughput results (PubChem)
Shown are actives, neighbours in structure and some others; about 7.1% of the full set was active somewhere.
IL1B secr inh: qHTS for Inhibitors of Inflammasome Signaling: IL-1-beta AlphaLISA Primary Screen; activity change, % at 57.5 µM; AID 743279, 2014; hit rate 4.7% among 360,000; THP-1 LPS/ATP IL-1B secretion, AlphaLISA, 16 h; hits give low values; in the data active = activity change below about -50%; inconclusive = mostly about -30% to -49%
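THP-1 cells pretreated 1 hr with compounds (up to 57.5 uM final), then stimulated with LPS (250 ng/mL final) plus ATP (1.25 mM final); secreted IL-1B measured by AlphaLISA after 16 hr, decreased signal indicating inhibition.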
MCF10A rerep: A quantitative high throughput screen for small molecules that induce DNA re-replication in MCF 10a normal breast cells; Potency, µM (doses to about 46.1 µM), actives largely listed as activators; hit rate 2.9% among 350,000; MCF 10A DNA re-replication, Hoechst nuclear intensity, 48 h; note: nearly all actives have a fitted effect of over 50% in size
ATXN2 expr inh: Primary qHTS for Inhibitors of ATXN expression; Potency, µM (titrated, usually from 57 µM), hits mostly inhibitors; HEK-293 ATXN2-luciferase reporter, luminescence, 24 h; hit rate 0.72% among 360,000; note: nearly all actives have a fitted effect of over 55% in size
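ATXN2-luciferase reporter cells (luciferase flanked by upstream and downstream ATXN2 gene portions) were treated 24 h at 37 °C with compounds at up to 57 uM. SteadyGlo luminescence gave expression; GF-AFC fluorescence gave viability.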
ATXN viability: Viability Counterscreen for Primary qHTS for Inhibitors of ATXN expression | S2 cells (HEK-293 line with an ATXN2-luciferase reporter) viability, CellTiter-Fluor protease fluorescence, 24 h | Potency, µM (series often up to 56.7 µM), most hits filed as cytotoxic | hit rate 0.49% among 400,000 | AID 651635, 2014; note: nearly all actives have a fitted effect of over 40% in size
SW480 rereplic: A quantitative high throughput screen for small molecules that induce DNA re-replication in SW480 colon adenocarcinoma cells | SW480 DNA re-replication, Hoechst DNA content imaging, 48 h | Potency, µM (doses to about 46.1 µM), hits mostly activators | hit rate 1.8% among 340,000 | AID 624297, 2012; note: nearly all actives have a fitted effect of over 55% in size
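Treated cells incubate 48 hr (37 C, 5% CO2), are stained 40 min with Hoechst, and nuclear fluorescence is enumerated; a rise in nuclei with high DNA signal marks re-replication.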
PINK1 modulator: A Quantitative High throughput Screen to Identify Chemical Modulators of PINK1 Expression; PINK1 immunofluorescence, high-content cytometry, 24 h; Potency, µM (top dose mostly 76.6 µM), hits mostly activators; hit rate 0.2% among 410,000; active = well fitted activation curve with a large enough effect; inconclusive = small, poorly fitted or top-dose-only effect; cell line not stated here; note: nearly all actives have a fitted effect of over 65% in size
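Decision-based qHTS: stable cells, 24 h exposure to five compound concentrations, CCCP as control. Fixed cells stained for PINK1 plus nuclear, mitochondrial and cell markers, cytometer read.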
Of the large screens only hits and unclear results are named; the others gave an inactive call; ! = a repeat was not active. Unless noted, calls come from the whole dose curve; as a rule, active = well fitted curve in the direction sought with a large enough effect; inconclusive = small, poorly fitted or top-dose-only effect, or another doubt; inactive = no such curve, though single readings can be large; an effect the other way counts as inactive or inconclusive.

COCCNC(=S)NN=C1CCCCCC1	MCF10A rerep 8.2µM, ATXN viability inconclusive, SW480 rereplic inconclusive
CCCCN(CCCC)CC(O)c1cc(Cl)cc2c1-c1ccc(Cl)cc1/C2=C/c1ccc(Cl)cc1 (centres undefined)	ATXN2 expr inh 25µM, ATXN viability inconclusive, SW480 rereplic inconclusive (no result: IL1B secr inh, PINK1 modulator)
CCOc1ccccc1-c1noc(CCCC(=O)Nc2cccc(C(F)(F)F)c2)n1	ATXN viability inconclusive (no result: IL1B secr inh, MCF10A rerep, SW480 rereplic)
COc1cccc(OC)c1OCCN1CCN(C(c2ccccc2)c2ccccc2)CC1	IL1B secr inh -53, MCF10A rerep inconclusive
Cc1onc(-c2ccccc2Cl)c1C(=O)NCc1ccco1	IL1B secr inh -77
Cc1cccc(C)c1OCc1cc(C(=O)N2CCC(c3ccncc3)CC2)no1	IL1B secr inh -68, SW480 rereplic inconclusive
O=C(NCc1ccncc1)c1cnn(-c2nccc(-c3cccs3)n2)c1C1CC1	none (no result: IL1B secr inh, MCF10A rerep, ATXN2 expr inh, SW480 rereplic)
Fc1ccc(-c2nc(-c3cccs3)c(-c3cccs3)[nH]2)cc1	none (no result: IL1B secr inh, MCF10A rerep, ATXN2 expr inh, ATXN viability, SW480 rereplic)
COc1ccc(OC)c(C(=O)/C=C/c2ccccc2C(F)(F)F)c1	IL1B secr inh -110, MCF10A rerep inconclusive, ATXN2 expr inh inconclusive, SW480 rereplic inconclusive
Cc1cc(C(=O)NC(Cc2c[nH]c3ccccc23)C(=O)O)c(C)o1 (centres undefined)	none
CCOc1ccc(CNC(=O)C2CCN(C3=NS(=O)(=O)C(c4ccc(C)cc4)=C3CC)CC2)cc1	none (no result: IL1B secr inh, MCF10A rerep, ATXN2 expr inh, ATXN viability, SW480 rereplic)
CCCc1nc2ccccc2c(C(=O)OCC(=O)NCc2ccc3c(c2)OCO3)c1CC	MCF10A rerep 18.4µM
CCOc1ccccc1N1CCN(C(=O)c2cc3c(C)cc(C)cc3[nH]2)CC1	IL1B secr inh inconclusive, MCF10A rerep inconclusive, SW480 rereplic 21µM
Cc1cccc(N2CCN(C(=O)CCC(=O)N3CCOc4ccc(Cl)cc43)CC2C)c1 (centres undefined)	IL1B secr inh inconclusive, ATXN viability inconclusive
CCOC(=O)/C=C/C(=O)Nc1ccc(S(=O)(=O)N2CCCCCC2)cc1	IL1B secr inh -88, MCF10A rerep inconclusive
COc1ccccc1-c1noc(-c2ccc(N3CCOCC3)c([N+](=O)[O-])c2)n1	none (no result: IL1B secr inh, MCF10A rerep, SW480 rereplic)
COc1ccc(N=C2NC(=O)/C(=C/c3ccco3)S2)cc1	IL1B secr inh -55, MCF10A rerep inconclusive, ATXN viability inconclusive, SW480 rereplic 7.3µM, PINK1 modulator inconclusive (no result: ATXN2 expr inh)
CN1CCN(C2CN(Cc3cn(Cc4ccc(F)cc4)nn3)S(=O)(=O)C2)CC1 (centres undefined)	IL1B secr inh -65 (no result: MCF10A rerep, SW480 rereplic)
COc1ccc(Cl)cc1NC(=O)CN(C)CC(=O)Nc1ccc(C)cc1Br	IL1B secr inh -67, MCF10A rerep inconclusive
O=C(c1ccccc1Br)N(Cc1ccccc1)c1ccccc1	IL1B secr inh -57, SW480 rereplic inconclusive
CCCCC/C=C\C/C=C\CCCCCCCC(=O)NC(C)c1ccccc1 (centres undefined)	none (no result: IL1B secr inh, MCF10A rerep, SW480 rereplic, PINK1 modulator)
CCCCNc1c(-c2ccc(SC3CCCCC3)c(OC)c2)nc2ccc(C)cn12	IL1B secr inh -68!, MCF10A rerep 10µM, ATXN2 expr inh inconclusive, ATXN viability inconclusive, SW480 rereplic inconclusive, PINK1 modulator 25µM
CC(C)COC(=O)c1cccc2c1-c1ccccc1/C2=N\O	MCF10A rerep 18.4µM, ATXN viability inconclusive
CC1CCCCN1C(=O)CSc1n[nH]c(-c2ccccc2)n1 (centres undefined)	none (no result: IL1B secr inh, MCF10A rerep, ATXN2 expr inh, ATXN viability, SW480 rereplic)
COc1ccc(COC(=O)C2CCN(C(=O)c3ccc(Cl)cc3)CC2)cc1F	MCF10A rerep 15µM
CC(C)CC1(C(=O)NCc2cc(F)cc(C(F)(F)F)c2)C=CCN1C(=O)c1ccccc1 (centres undefined)	MCF10A rerep 1.46µM
O=C(c1cn(-c2ccccc2)nc1-c1ccc(F)cc1)N1CCCCC1	MCF10A rerep inconclusive, ATXN viability inconclusive
COc1ccc(N(CC(=O)Nc2cccc(C(C)=O)c2)S(=O)(=O)c2ccccc2)c(OC)c1	ATXN viability inconclusive (no result: IL1B secr inh, MCF10A rerep, SW480 rereplic)
Cc1cc(/C=C(\C#N)C(=O)Nc2ccccc2)c(C)n1-c1ccc(C(=O)O)cc1	IL1B secr inh inconclusive
O=C(Nc1ccc(C(=O)N2CCN(c3ccccc3)CC2)cc1)c1nsc2ccccc12	none (no result: IL1B secr inh, MCF10A rerep, ATXN2 expr inh, ATXN viability, SW480 rereplic)
COc1cccc(C2CC(=O)Nc3c2c(=O)n(C)c2nc4ccccc4n32)c1 (centres undefined)	none (no result: IL1B secr inh, MCF10A rerep, SW480 rereplic)
O=c1ccc2cc3c(-c4ccccc4)coc3cc2o1	MCF10A rerep 23µM
Cc1cc(SCC(=O)Nc2ccc(C(F)(F)F)cc2)nc(=O)[nH]1	none (no result: IL1B secr inh, MCF10A rerep, SW480 rereplic)
CCN(CC)C(=O)Cn1c(=O)n(-c2ccc(OC)cc2OC)c(=O)c2c(C)c(C(=O)N(CC)CC)sc21	none (no result: IL1B secr inh, MCF10A rerep, SW480 rereplic)
C[C@@H](CO)NC(=O)c1nc[nH]c1C(=O)N[C@H](C)c1ccccc1	none (no result: MCF10A rerep, SW480 rereplic)
COc1ccc(C(=O)/C=C/c2ccc(N(C)C)cc2)c(OC)c1	IL1B secr inh -100, MCF10A rerep 16µM, SW480 rereplic inconclusive (no result: ATXN viability)
O=C(NC1CCN(Cc2ccccc2)CC1)c1ccccc1OCc1ccccc1	none (no result: ATXN2 expr inh)
Cc1c2cnn(CC(=O)NCCc3ccccc3)c(=O)c2c(C)n1Cc1ccccc1	none (no result: IL1B secr inh, MCF10A rerep, ATXN2 expr inh, ATXN viability, SW480 rereplic)
O=[N+]([O-])c1ccc(N/N=C/c2sc(N3CCOCC3)nc2-c2ccccc2)c(S(=O)(=O)Nc2ccc(Cl)cc2)c1	IL1B secr inh inconclusive, MCF10A rerep inconclusive, ATXN2 expr inh inconclusive, ATXN viability inconclusive, SW480 rereplic 10µM, PINK1 modulator inconclusive
BrC(=C\c1ccccc1)/C=N/Nc1ccc2nncn2n1	IL1B secr inh -85.8, MCF10A rerep inconclusive, SW480 rereplic inconclusive
CN(C)CC/C=C1/c2ccc(F)cc2Sc2ccc(Cl)cc21	IL1B secr inh -85, ATXN2 expr inh inconclusive, ATXN viability inconclusive
Cc1nc2ccc(S(=O)(=O)NCC(=O)NC(C)c3ccccc3)cc2s1 (centres undefined)	MCF10A rerep 0.65µM, ATXN viability inconclusive
CC(C)[C@H](NC(=O)CCCn1nnc2ccccc2c1=O)C(=O)O	IL1B secr inh -73
